Measurements: PubChem BioAssay (NCATS)
Results filed as inconclusive are left out. Some of the results follow. Calls of active or inactive are those of the source. Calls come from the whole dose curve; as a rule, active = well fitted curve in the direction sought with a large enough effect; inconclusive = small, poorly fitted or top-dose-only effect, or another doubt; inactive = no such curve, though single readings can be large; an effect the other way counts as inactive or inconclusive.

Experiments:
[1] = molecular target: Ferritin light chain (Equus caballus) (UniProt P02791); assay: qHTS Validation Assay for Identification of Novel General Anesthetics (AID 2323); note: potency is the fitted concentration of half-maximal effect
Sequence of Ferritin light chain (Equus caballus) (P02791 2-175 limits assumed): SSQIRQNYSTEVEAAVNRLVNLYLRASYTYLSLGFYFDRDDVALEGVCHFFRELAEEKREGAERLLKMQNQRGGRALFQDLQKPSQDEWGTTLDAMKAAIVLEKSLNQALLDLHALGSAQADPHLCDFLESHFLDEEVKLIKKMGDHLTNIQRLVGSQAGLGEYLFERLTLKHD
Procedure, shortened: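 Normalized fluorescence response, scaled between free 1-AMA and 1-AMA/apoferritin complex, fitted to a four-parameter Hill equation for concentration-effect values. Binding mix: 10 uM horse-spleen apoferritin, 50% saturated 1-AMA in PBS; read 380/535 nm after 10 min.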

[2] = molecular target: ATP-dependent DNA helicase Q1 (Homo sapiens) (UniProt P46063); assay: qHTS Validation Assay for Inhibitors of RecQ-Like Dna Helicase 1 (RECQ1) (AID 2353); note: potency is the fitted concentration of half-maximal effect
Sequence of ATP-dependent DNA helicase Q1 (Homo sapiens) (P46063 whole entry, looked up): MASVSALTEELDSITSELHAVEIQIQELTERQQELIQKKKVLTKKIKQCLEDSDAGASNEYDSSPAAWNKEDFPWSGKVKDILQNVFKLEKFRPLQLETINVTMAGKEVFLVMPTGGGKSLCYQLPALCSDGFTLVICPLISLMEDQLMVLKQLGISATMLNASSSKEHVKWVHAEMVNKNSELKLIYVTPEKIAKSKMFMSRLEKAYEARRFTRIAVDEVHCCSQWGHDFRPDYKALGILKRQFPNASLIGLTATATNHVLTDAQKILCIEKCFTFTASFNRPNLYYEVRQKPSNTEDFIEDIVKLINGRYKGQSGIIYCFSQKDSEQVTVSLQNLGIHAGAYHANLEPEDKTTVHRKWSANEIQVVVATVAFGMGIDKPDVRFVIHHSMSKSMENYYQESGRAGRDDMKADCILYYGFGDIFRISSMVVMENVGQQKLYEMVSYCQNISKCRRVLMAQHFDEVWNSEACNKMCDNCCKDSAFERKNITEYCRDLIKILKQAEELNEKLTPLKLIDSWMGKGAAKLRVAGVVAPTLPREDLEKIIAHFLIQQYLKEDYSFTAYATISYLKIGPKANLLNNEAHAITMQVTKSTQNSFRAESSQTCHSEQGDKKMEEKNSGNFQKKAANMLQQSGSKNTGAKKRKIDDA
Procedure, shortened: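 RECQ1T1 50 nM; forked duplex (20 bp + 30-nt ss tails) 200 nM, ATP 2 mM final; pH 8.0, 2 mM MgCl2, 2.5 ug/ml poly(dI-dC); 15 min compound preincubation; discontinuous kinetic read over 2 h at RT.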

[3] = molecular target: RecQ-like DNA helicase BLM (Homo sapiens) (UniProt P54132); assay: qHTS Validation Assay for Inhibitors of Bloom's syndrome helicase (BLM) (AID 2364)
Sequence of RecQ-like DNA helicase BLM (Homo sapiens) (P54132 whole entry, looked up): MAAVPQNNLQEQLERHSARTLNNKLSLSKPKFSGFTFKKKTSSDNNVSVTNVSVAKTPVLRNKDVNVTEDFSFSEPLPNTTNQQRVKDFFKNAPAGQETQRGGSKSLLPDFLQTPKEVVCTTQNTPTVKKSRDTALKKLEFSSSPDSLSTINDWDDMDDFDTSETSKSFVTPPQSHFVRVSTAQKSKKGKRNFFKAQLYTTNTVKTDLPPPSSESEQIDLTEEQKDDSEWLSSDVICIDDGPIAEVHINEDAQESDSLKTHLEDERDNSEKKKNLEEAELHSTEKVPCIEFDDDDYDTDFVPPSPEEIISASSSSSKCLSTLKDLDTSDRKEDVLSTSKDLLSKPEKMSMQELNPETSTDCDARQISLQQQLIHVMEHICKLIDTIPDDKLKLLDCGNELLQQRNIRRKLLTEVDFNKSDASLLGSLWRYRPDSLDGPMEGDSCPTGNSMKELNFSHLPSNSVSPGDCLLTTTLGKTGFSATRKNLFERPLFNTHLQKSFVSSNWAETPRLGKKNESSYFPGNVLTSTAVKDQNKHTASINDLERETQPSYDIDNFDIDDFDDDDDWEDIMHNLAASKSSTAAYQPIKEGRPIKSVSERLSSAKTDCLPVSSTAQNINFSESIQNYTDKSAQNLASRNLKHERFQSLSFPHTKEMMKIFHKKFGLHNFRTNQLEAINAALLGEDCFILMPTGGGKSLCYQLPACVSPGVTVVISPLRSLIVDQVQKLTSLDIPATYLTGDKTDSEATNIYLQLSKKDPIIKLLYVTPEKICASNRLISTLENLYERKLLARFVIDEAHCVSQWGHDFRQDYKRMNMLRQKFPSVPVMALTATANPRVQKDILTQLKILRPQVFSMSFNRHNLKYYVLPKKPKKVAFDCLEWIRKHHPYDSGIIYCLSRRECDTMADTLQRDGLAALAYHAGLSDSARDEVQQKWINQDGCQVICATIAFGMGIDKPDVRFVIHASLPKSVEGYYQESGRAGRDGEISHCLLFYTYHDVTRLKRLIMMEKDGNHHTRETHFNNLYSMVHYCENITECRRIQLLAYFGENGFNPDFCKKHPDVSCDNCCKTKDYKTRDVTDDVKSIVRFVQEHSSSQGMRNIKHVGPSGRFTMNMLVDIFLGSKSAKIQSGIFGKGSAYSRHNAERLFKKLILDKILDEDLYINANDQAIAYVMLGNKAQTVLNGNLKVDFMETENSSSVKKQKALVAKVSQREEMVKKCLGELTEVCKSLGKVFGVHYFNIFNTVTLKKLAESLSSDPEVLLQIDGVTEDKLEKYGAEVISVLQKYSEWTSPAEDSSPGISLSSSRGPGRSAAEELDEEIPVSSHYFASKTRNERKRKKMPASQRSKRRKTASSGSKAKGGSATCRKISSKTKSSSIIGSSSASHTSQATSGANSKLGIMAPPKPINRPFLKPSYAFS
Procedure, shortened: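 Forked 20-bp duplex substrate (200 nM, TAMRA/BHQ-2) plus 2 mM ATP added after 15 min compound preincubation with 50 nM enzyme, pH 8.0, poly(dI-dC) 2.5 ug/ml. Strand separation followed by fluorescence (525/598 nm) over 2 h, normalized to enzyme-free and DMSO controls.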

[4] = Cytometric Cell-Based qHTS for Inhibitors of the mTORC1 Signaling Pathway in MEF (Tsc2-/-, p53-/-) Cells (AID 2660);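 note: Tsc2 and p53 null MEFs carrying empty vector with compound for 24 h; percent of cells above a phospho-rpS6 to PI ratio cutoff in each well; series mostly up to about 38 µM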
Procedure, shortened: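 Cells are plated, treated with compound for 24 hrs at 37 degree Celsius, then fixed, blocked and immunostained for phospho-rpS6 Ser235/236. Propidium iodide counterstain follows. Per-well % positive cells is derived from the PI-normalized phospho-S6 signal.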

[5] = High Content Imaging Cell-Based qHTS for Inhibitors of the mTORC1 Signaling Pathway in MEF (Tsc2-/-, p53-/-) Cells (AID 2666);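 note: percent of cells scored positive for phospho-rpS6 Ser235/236 immunostaining by imaging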
Procedure, shortened: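 Tsc2-/-, p53-/- MEFs (empty-vector stable) grown in DMEM + 10% FBS were exposed to compounds for 24 hrs at 37 degree Celsius, fixed, and stained with Alexa-488 anti-phospho-rpS6 Ser235/236 plus Hoechst. Imaging gave the percentage of positive cells per well.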

[6] = High Content Imaging Cell-Based qHTS for Inhibitors of the mTORC1 Signaling Pathway in MEF Cells (AID 2667); note: potency is the fitted concentration of half-maximal effect
Procedure, shortened: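 Tsc2-/-, p53-/- MEFs stably re-expressing WT Tsc2, grown in DMEM + 10% FBS, were treated with compounds for 24 hrs at 37 degree Celsius, fixed, and stained with Alexa-488 phospho-rpS6 Ser235/236 antibody plus Hoechst; results given as % positive cells.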

[7] = Cytometry Cell-Based qHTS for Inhibitors of the mTORC1 Signaling Pathway in MEF cells (AID 2668); note: potency is the fitted concentration of half-maximal effect
Procedure, shortened: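 In MEFs grown in DMEM + 10% FBS, a 24 hrs compound exposure preceded imaging of phospho-rpS6 Ser235/236 by laser-scanning cytometry.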

[8] = Validation screen for small molecules that induce DNA re-replication in MCF 10A normal breast cells (AID 463097); note: nearly all actives have a fitted effect of over 60% in size
Procedure, shortened: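 Following 48 hr compound incubation (37 C, 5% CO2), MCF 10A cells receive Hoechst for 40 min at 37 C. Nuclei are then scanned (excitation 405 nm, emission 500-530 nm) for total fluorescence intensity.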

[9] = molecular target: Endonuclease 4 (Escherichia coli (strain K12)) (UniProt P0A6C1); assay: Counterscreen for APE1 Inhibitors: qHTS Assay for Inhibitors of Endonuclease IV (AID 2565)
Procedure, shortened: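 The reaction buffer contained 50 mM Tris-HCl pH 7.5, 50 mM NaCl, 2 mM MgCl2, 1 mM DTT and 0.01% Tween-20. Incision of a 50 nM fluorophore/quencher THF substrate by 2 nM enzyme was measured kinetically.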

[10] = molecular target: DNA repair nuclease/redox regulator APEX1 (Homo sapiens) (UniProt P27695); assay: Confirmation qHTS Assay for Inhibitors of the Human Apurinic/apyrimidinic Endonuclease 1 (APE1) (AID 2572);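 note: fluorescence gain from purified APE1 cutting a TAMRA/BHQ-2 THF abasic duplex; nearly all actives have a fitted effect of over 30% in size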
Sequence of DNA repair nuclease/redox regulator APEX1 (Homo sapiens) (P27695 whole entry, looked up): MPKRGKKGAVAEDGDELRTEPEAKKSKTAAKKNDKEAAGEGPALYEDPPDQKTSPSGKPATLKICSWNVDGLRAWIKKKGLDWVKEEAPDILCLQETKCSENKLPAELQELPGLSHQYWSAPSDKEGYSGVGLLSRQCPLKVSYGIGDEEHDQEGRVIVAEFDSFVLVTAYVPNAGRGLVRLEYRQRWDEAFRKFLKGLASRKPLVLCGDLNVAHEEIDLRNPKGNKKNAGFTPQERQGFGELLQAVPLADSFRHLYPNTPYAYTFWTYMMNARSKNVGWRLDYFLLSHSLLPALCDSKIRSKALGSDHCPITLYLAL
Procedure, shortened: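 Inhibition is measured on a short double-stranded THF-site oligo, 50 nM final, whose incision relieves BHQ-2 quenching of TAMRA. After 15 min enzyme–compound preincubation at RT, three reads a minute apart are taken.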

Measured: Potency

OC[C@H]1O[C@@H](n2cnc3c(NC4CCCCC4)ncnc32)[C@H](O)[C@@H]1O
inactive: [1] | [2] | [3] | [4] | [5] | [6] | [7] | [8]

CN1[C@@H](CC(=O)c2ccccc2)CCC[C@H]1C[C@H](O)c1ccccc1
inactive: [1] | [2] | [3] | [4] | [5] | [6] | [8]

Oc1cc(O)cc(/C=C/c2ccc(O)c(O)c2)c1
inactive: [1] | [2] | [4] | [5]

NCCCCCCCCCCN
inactive: [1] | [2] | [3] | [4] | [5] | [6] | [8]

Clc1ccc(N2CCN(Cc3c[nH]c4ncccc34)CC2)cc1
inactive: [1] | [2] | [3] | [4] | [5] | [6] | [7] | [8]

COc1cc2nc(N3CCN(C(=O)OCc4ccccc4)C(C(=O)NC(C)(C)C)C3)nc(N)c2cc1OC (configuration not stated)
inactive: [1] | [2] | [3] | [4] | [5]

CN(C)c1nc(N)c(C(=O)N=C(N)N)nc1Cl
inactive: [1] | [2] | [3] | [4] | [5] | [6] | [7] | [8]

CO/N=C(\C(=O)N[C@@H]1C(=O)N2C(C(=O)O)=C(COC(C)=O)CS[C@H]12)c1csc(N)n1 (stereo in doubt)
active: [2] 10 µM
inactive: [1] | [3] | [9] | [10] | [8]

C=C[C@@H]1CN2CC[C@@H]1C[C@H]2[C@H](O)c1ccnc2ccc(OC)cc12
inactive: [1] | [2] | [3] | [4] | [5] | [6] | [7] | [8]

O=C(O)CC[C@@H](C(=O)O)N1C(=O)c2ccccc2C1=O
inactive: [1] | [2] | [3] | [4] | [5] | [6] | [7] | [8]

CN[C@H](CC(C)C)C(=O)N[C@H]1C(=O)N[C@@H](CC(N)=O)C(=O)N[C@H]2C(=O)N[C@H]3C(=O)N[C@H](C(=O)N[C@H](C(=O)O)c4cc(O)cc(O)c4-c4cc3ccc4O)[C@H](O)c3ccc(c(Cl)c3)Oc3cc2cc(c3O[C@@H]2O[C@H](CO)[C@@H](O)[C@H](O)[C@H]2O[C@H]2C[C@](C)(N)[C@H](O)[C@H](C)O2)Oc2ccc(cc2Cl)[C@H]1O
inactive: [1] | [2] | [3] | [8]

COc1ccc(NC(=O)/C=C/c2ccc(Cl)cc2)cc1
inactive: [1] | [2] | [4] | [5] | [6] | [7]

CN1CCc2ccccc2Cc2[nH]c3ccccc3c2CC1
inactive: [1] | [2] | [4] | [5] | [6]

NO
inactive: [1] | [2] | [3] | [4] | [5] | [6] | [7] | [8]

CC12C(=O)OC(=O)C1(C)C1CCC2O1 (configuration not stated)
inactive: [1] | [2]

O=C(/C=C/c1ccc(O)cc1)c1ccc(O)cc1O
inactive: [1] | [2] | [4] | [5] | [6]

COc1cccc(C(=O)NCCN2CCN(c3ccc(Cl)cc3)CC2)c1
inactive: [1] | [2] | [3] | [4] | [5] | [6] | [8]

CCCCC/C=C\CC(O)/C=C/c1cccc(CC(O)CCCCO)n1 (configuration not stated)
inactive: [1] | [2] | [3] | [4] | [5] | [6] | [8]

CN(C)CCC(c1ccc(Cl)cc1)c1ccccn1 (configuration not stated)
inactive: [1] | [2] | [3] | [4] | [5] | [6] | [7] | [8]

CN1CCc2cccc3c2C1Cc1ccc(O)c(O)c1-3 (configuration not stated)
inactive: [1] | [2] | [3] | [4] | [5] | [6] | [7]

COc1ccc(/C=C/C(=O)Nc2ccccc2C(=O)O)cc1OC
inactive: [1] | [2] | [3] | [4] | [5] | [6] | [7] | [8]

COc1cccc(OC)c1OCCNCC1COc2ccccc2O1 (configuration not stated)
inactive: [1] | [2] | [3] | [4] | [5] | [6] | [8]

CCCCN1CCC(n2c(=O)[nH]c3ccccc32)CC1
inactive: [1] | [2] | [3] | [4] | [5] | [6] | [7] | [8]

CC1CN(S(=O)(=O)c2cccc3cnccc23)CCN1 (configuration not stated)
inactive: [1] | [2] | [3] | [4] | [5] | [6] | [7] | [8]

CC(=O)N[C@H](C(=O)O)C(C)(C)SN=O
inactive: [1] | [2] | [3] | [4] | [5] | [6] | [8]

S=C(S)OC1CC2CC1C1CCCC21 (configuration not stated)
active: [1] 17.8 µM
inactive: [2] | [4] | [5] | [6] | [7]

O=C(O)c1cc(=O)c2ccccc2[nH]1
inactive: [1] | [2] | [3] | [4] | [5] | [6] | [7] | [8]

c1cnc2c(c1)ccc1cccnc12
active: [6] 0.0465 µM | [7] 4.65 µM
inactive: [1] | [2] | [3] | [4] | [5]

COc1cc(C(O)CO)ccc1OS(=O)(=O)O (configuration not stated)
inactive: [1] | [2] | [3] | [4] | [5] | [6] | [7] | [8]

NCCCS(=O)(=O)O
inactive: [1] | [2] | [3] | [4] | [5] | [6] | [7]
